Columns and labels:
Experiment in all cases: PBM binding z-score (relative to random genomic background probes); higher = stronger binding; sequences stand for … in GC…GCGATTGACAGCGTAGAATGAAGG
[1] = system: FXR:RXRa (NR concentration 270 nM, RXRa partner concentration 90 nM)
Summary of the method: (§1)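 Regression normalization was applied to scanned fluorescence from custom Agilent 4×180K protein-binding microarrays. Before scanning, arrays were incubated 1 h with ligand-free nuclear receptor dimers, and binding was detected with antibodies against each partner (one per run). Binding z-scores use the random background probes as reference.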

[2] = system: LXRa:RXRa (NR concentration 270 nM, RXRa partner concentration 90 nM)
Summary of the method: as §1

[3] = system: LXRa homodimer (NR concentration 270 nM)
Summary of the method: as §1

[4] = system: LXRb:RXRa (NR concentration 270 nM, RXRa partner concentration 90 nM)
Summary of the method: as §1

[5] = system: LXRb homodimer (NR concentration 270 nM)
Summary of the method: as §1

[6] = system: PPARa:RXRa (NR concentration 270 nM, RXRa partner concentration 90 nM)
Summary of the method: as §1

[7] = system: PPARg:RXRa (NR concentration 180 nM, RXRa partner concentration 90 nM)
Summary of the method: as §1

[8] = system: PPARg:RXRa 270nM:90nM, anti-RXR (NR concentration 270 nM, RXRa partner concentration 90 nM)
Summary of the method: as §1

[9] = system: PPARg:RXRa 30nM:10nM, anti-RXR (NR concentration 30 nM, RXRa partner concentration 10 nM)
Summary of the method: as §1

[10] = system: PPARg:RXRa 90nM:30nM, anti-RXR (NR concentration 90 nM, RXRa partner concentration 30 nM)
Summary of the method: as §1

[11] = system: PPARg:RXRa DBDmut IVT, anti-RXR (DBD mutation: RXRa K156A/R161A, NR concentration 270 nM, RXRa partner concentration 90 nM)
Summary of the method: as §1

[12] = system: PPARg:RXRa IVT, anti-PPARg (NR concentration 270 nM, RXRa partner concentration 90 nM)
Summary of the method: as §1

[13] = system: PPARg DBDmut:RXRa IVT, anti-PPARg (DBD mutation: PPARg1 K132A/R137A, NR concentration 270 nM, RXRa partner concentration 90 nM)
Summary of the method: as §1

[14] = system: PPARg DBDmut IVT, anti-PPARg (DBD mutation: PPARg1 K132A/R137A, NR concentration 270 nM)
Summary of the method: as §1

[15] = system: PPARg homodimer (NR concentration 180 nM)
Summary of the method: as §1

[16] = system: PXR:RXRa (NR concentration 270 nM, RXRa partner concentration 90 nM)
Summary of the method: as §1

[17] = system: PXR homodimer (NR concentration 270 nM)
Summary of the method: as §1

[18] = system: RARa:RXR (NR concentration 270 nM, RXRa partner concentration 90 nM)
Summary of the method: as §1

[19] = system: RARa homodimer (NR concentration 270 nM)
Summary of the method: as §1

[20] = system: RARb:RXRa (NR concentration 270 nM, RXRa partner concentration 90 nM)
Summary of the method: as §1

Row | Sequence | PBM binding z-score [1] | PBM binding z-score [2] | PBM binding z-score [3] | PBM binding z-score [4] | PBM binding z-score [5] | PBM binding z-score [6] | PBM binding z-score [7] | PBM binding z-score [8] | PBM binding z-score [9] | PBM binding z-score [10] | PBM binding z-score [11] | PBM binding z-score [12] | PBM binding z-score [13] | PBM binding z-score [14] | PBM binding z-score [15] | PBM binding z-score [16] | PBM binding z-score [17] | PBM binding z-score [18] | PBM binding z-score [19] | PBM binding z-score [20]
1 | ATGTGTAGGTTAAGGGTCATTCAGGTTGGTTCGC | 5.28 | 4.85 | 3.49 | 4.71 | 2.56 | 5.72 | 9.4 | 8.54 | 9.74 | 9.9 | 3.87 | 5.47 | 1.46 | 1.87 | 4.52 | 5.44 | 4.53 | 6.37 | 3.77 | 3.91
2 | CCGAGTAAGTTATGGGGCATTCAGGCAACGGTGA | -0.323 | -0.322 | -0.465 | -0.146 | -0.649 | -0.0291 | 0.19 | 0.385 | -0.496 | 0.0497 | 0.876 | 0.12 | 0.0533 | -0.856 | 0.399 | -0.507 | -0.558 | -0.445 | -0.0178 | -0.111
3 | CCTCGTTGGTCAAGGTCACACACGCTATAGGTAC | 4.27 | 4.25 | 2.8 | 3.8 | 1.08 | 4.07 | 2.47 | 3.17 | 0.974 | 2.24 | 1.3 | 2.58 | 1.08 | -0.102 | 3.26 | 4.25 | 1.82 | 4.63 | 2.69 | 4.18
4 | ATCTCTAGGTAAAGTTCAGTGGAAGATCGATAGA | 1.56 | 2.02 | 1.68 | 1.29 | 1.27 | 2.23 | 2.75 | 3.85 | 2.32 | 3.46 | 2.46 | 2.61 | 1.21 | 1.71 | 1.29 | 2.07 | 1.8 | 1.44 | 1.81 | 2.86
5 | AAACCAAGGTGATCGTGAGGTCGTTGATACTAAC | 1.87 | 1.29 | 0.284 | 1.13 | -0.456 | 1.54 | 0.386 | 0.544 | -0.322 | 0.389 | 0.846 | 1.19 | 0.252 | 0.247 | 0.649 | 3.05 | 1.5 | 2.16 | -0.27 | 1.24
6 | ATATGTAGGTTAAGGGTCATACAGGTTGGTTCGC | 4.79 | 4.61 | 2.43 | 4.61 | 1.28 | 6.57 | 12.1 | 10.2 | 9.63 | 12.5 | 7.57 | 7.96 | 4.09 | 2.15 | 4.5 | 5.37 | 1.88 | 6.2 | 2.6 | 3.76
7 | TCTATTAGTTGATTAGGGCAATCGAAACAGCGGA | 0.665 | 0.828 | 0.306 | 0.766 | 0.542 | 0.871 | 0.0917 | 2.06 | 3.7 | 2.93 | 2.23 | 1.29 | 0.785 | 0.869 | 1.1 | 0.568 | 0.192 | 0.781 | 1.56 | 0.778
8 | CCTAACGGGTCACTGACAGGTTATAGCATTTGGA | 4.16 | 3.46 | 0.268 | 2.65 | -0.0444 | 4.42 | 3.07 | 3.01 | 0.84 | 1.88 | 2.22 | 2.71 | -0.265 | -0.262 | 2.61 | 3.02 | 0.336 | 4.05 | 1.31 | 3.48
9 | ATCTCTAGGTAACGATAGTTCAGTGAATGCAAAT | 0.157 | 4.89 | 0.491 | 1.33 | 0.408 | 0.791 | 0.696 | 0.807 | 0.214 | 0.514 | 3.41 | 3.08 | 1.42 | 1.62 | 0.431 | 0.926 | 0.85 | 0.162 | 0.352 | 0.902
10 | CATACAGGGTCAGCTGGGCCAGAGTAGGGACGGC | 4.32 | 3.28 | -0.0929 | 2.08 | 0.0372 | 4.46 | 2.85 | 3.35 | 0.594 | 2.16 | 1.23 | 2.66 | 0.246 | 0.292 | 1.52 | 2.22 | -0.145 | 2.81 | 0.258 | 4.08
11 | TCTTCTAGATCAAAGGTTAAGAAAGCCGAAGCCT | 1.43 | 1.87 | -0.049 | 2.13 | 0.536 | 4.9 | 7.46 | 8.19 | 8.13 | 8.51 | 2.42 | 3.52 | 0.463 | 0.915 | 1.09 | 1.63 | -0.258 | 2.74 | 0.0747 | 1.98
12 | TCAGACAGGTTAAGGTAACTCAGGTACGCAGTCG | 1.49 | 2.63 | 0.305 | 1.79 | 0.039 | 1.93 | 0.858 | 2.5 | 4.03 | 3.21 | 2.56 | 0.69 | 0.624 | 0.18 | 1.1 | 1.1 | 0.461 | 1.54 | 0.655 | 1.51
13 | CATACAGGGTCAGCTAGGCCAGAGTGGGGACGGC | 4.45 | 2.94 | 0.0582 | 2.72 | 0.724 | 4.31 | 2.96 | 3.01 | 0.597 | 1.9 | 1.06 | 2.57 | -0.069 | 1.07 | 1.44 | 2.19 | 0.0916 | 2.78 | 0.651 | 4.03
14 | CAAACTAGGTCACAGAGGTCAAAGTGCGTGCGTA | 7.35 | 6.76 | 7.05 | 6.54 | 2.29 | 6.71 | 10.1 | 8.21 | 6.64 | 8.45 | 8.28 | 9.04 | 1.58 | 0.779 | 3.18 | 6.72 | 9.97 | 7.47 | 2.13 | 5.4
